Columns and labels:
Settings in all cases: concentration: 1 μM, replicates: in singlicate; n = 1
[1] = test system: BUB1
[2] = test system: CAMK1B
[3] = test system: CAMK1D
[4] = test system: CAMK1G
[5] = test system: CAMK1
[6] = test system: CAMK2A
[7] = test system: CAMK2B
[8] = test system: CAMK2D
[9] = test system: CAMK2G
[10] = test system: CAMK4
[11] = test system: CAMKK1
[12] = test system: CAMKK2
[13] = test system: CASK
[14] = test system: T1, CDC2L1
T1 construct: gene CDK11B

[15] = test system: CDC2L2
[16] = test system: T2, CDC2L5
T2 construct: gene CDK13

[17] = test system: T3, CDK11
T3 construct: gene CDK19

[18] = test system: CDK2
[19] = test system: CDK3
[20] = test system: CDK4-cyclinD1
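Further: KINOMEscan kinase panel screen.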

Compound | %Inh [1] | %Inh [2] | %Inh [3] | %Inh [4] | %Inh [5] | %Inh [6] | %Inh [7] | %Inh [8] | %Inh [9] | %Inh [10] | %Inh [11] | %Inh [12] | %Inh [13] | %Inh [14] | %Inh [15] | %Inh [16] | %Inh [17] | %Inh [18] | %Inh [19] | %Inh [20]
Cc1ccc(C(=O)NCC(N)=O)cc1-n1c(C)cc(OCc2ccc(F)cc2F)c(Br)c1=O | 0% | 10% | 36% | 0% | 44% | 9% | 1% | 0% | 0% | 26% | 3% | 0% | 0% | 7% | 20% | 0% | 0% | 0% | 0% | 0%
O=C(Nc1cccc(-c2nn3ncccc3c2-c2ccnc(Nc3cccc(C(F)(F)F)c3)n2)c1)c1c(F)cccc1F [GSK299495] | 80% | 30% | 21% | 9% | 32% | 100% | 100% | 19% | 11% | 0% | 0% | 8% | 13% | 0% | 19% | 0% | 15% | 0% | 3% | 0%
CN1c2ccc(NCc3ccc(F)cc3)cc2-c2c(cnn2C)S1(=O)=O | 0% | 0% | 0% | 0% | 0% | 0% | 0% | 3% | 15% | 22% | 0% | 0% | 26% | 0% | 0% | 27% | 0% | 25% | 0% | 21%
Cl.Oc1cccc(Nc2ccnc3cc(-c4ccncc4)ccc23)c1 [GW494601] | 81% | 5% | 5% | 0% | 35% | 0% | 0% | 6% | 29% | 0% | 0% | 29% | 10% | 0% | 10% | 0% | 4% | 0% | 0% | 0%
Cc1nnc(-c2ccc3ncc(-c4ccc(S(C)=O)cc4)n3c2)o1 (centres unmarked) | 16% | 6% | 0% | 26% | 0% | 0% | 0% | 25% | 27% | 0% | 24% | 46% | 0% | 0% | 0% | 25% | 17% | 0% | 2% | 8%
Nc1nccc(-c2c(-c3ccc(F)cc3)ncn2C2CCN(CC(F)(F)F)CC2)n1 [SB-236560] | 49% | 80% | 0% | 2% | 0% | 0% | 0% | 0% | 93.3% | 11% | 13% | 88% | 0% | 0% | 0% | 43% | 17% | 0% | 11% | 49%
CN(C1=C(c2ccccc2)C(=O)NC1=O)c1ccccc1 [SB-334860] | 0% | 34% | 3% | 0% | 6% | 7% | 11% | 1% | 3% | 0% | 0% | 16% | 17% | 0% | 14% | 0% | 8% | 5% | 8% | 0%

Reference: PMC5540273 (PLoS ONE, 2017)
